Experimental data as given in PubChem BioAssay (NCATS).
Results filed as inconclusive are left out. Activity calls are given as the source filed them. Calls come from the whole dose curve; as a rule, active = well fitted curve in the direction sought with a large enough effect; inconclusive = small, poorly fitted or top-dose-only effect, or another doubt; inactive = no such curve, though single readings can be large; an effect the other way counts as inactive or inconclusive.

Key:
CRL-7250 = normal cell line; test: Cytotoxic Profiling of Annotated Libraries Using Quantitative High-Throughput Screening (AID 1296008); conditions: Five cell lines viability, CellTiter-Glo ATP luminescence, 48-72 h; max response: stronger effect = lower value; note: nearly all actives have a fitted effect of over 60% in size; for max response: % is set by controls: 0 for no effect and ±100 for the full control effect
Procedure, shortened: (§1)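 Cells exposed to compounds for 48 or 72 hr at 37 degrees Celsius. Viability read as ATP-coupled luminescence with CellTiter-Glo after 10 min at room temperature.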

HaCat [1] = test: as above; conditions: Five cell lines viability, CellTiter-Glo ATP luminescence, 48-72 h; max response: stronger effect = lower value
Procedure, shortened: as §1

KB-3-1 = test: as above; conditions: Five cell lines viability, CellTiter-Glo ATP luminescence, 48-72 h; max response: stronger effect = lower value
Procedure, shortened: as §1

NIH3T3 [2] = test: as above; conditions: Five cell lines viability, CellTiter-Glo ATP luminescence, 48-72 h; max response: stronger effect = lower value
Procedure, shortened: as §1

HACAT [3] = test: qHTS assay to identify novel small-molecules to repurpose for Merkel cell carcinoma treatment (AID 1296009); conditions: MCC and control cell lines, CellTiter-Glo viability, 72 h; at 44.8 µM (top of the series) unless noted; note: nearly all actives have a fitted effect of over 60% in size
Procedure, shortened: (§2)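 Dose-response viability screen; 72 hr exposure at 37 degree celsius; CellTiter-Glo added, 10 min room temperature, luminescence read; RLUs scaled between no-cell and DMSO wells.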

C33A = test: Primary qHTS to identify gynecologic anti-cancer compounds using libraries of approved drugs and bioactive compounds (AID 1345084); conditions: Gynecologic cancer cell panel viability, ATPlite luminescence, 48 h; series mostly up to 57.5 µM; note: % is set by controls: 0 for no effect and ±100 for the full control effect; nearly all actives have a fitted effect of over 55% in size
Procedure, shortened: (§3)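 Measured: luminescence after ATPlite addition (15 min, RT). Exposure: 48 h, 37 C, 5% CO2.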

CAOV3 = test: as above; conditions: Gynecologic cancer cell panel viability, ATPlite luminescence, 48 h; series mostly up to 57.5 µM
Procedure, shortened: as §3

CASKI = test: as above; conditions: Gynecologic cancer cell panel viability, ATPlite luminescence, 48 h; series mostly up to 57.5 µM
Procedure, shortened: as §3

Es-2 = test: as above; conditions: Gynecologic cancer cell panel viability, ATPlite luminescence, 48 h; series mostly up to 57.5 µM
Procedure, shortened: as §3

HeLa = test: as above; conditions: Gynecologic cancer cell panel viability, ATPlite luminescence, 48 h; series mostly up to 57.5 µM
Procedure, shortened: as §3

Hek293T = test: as above; conditions: Gynecologic cancer cell panel viability, ATPlite luminescence, 48 h, control line for the selectivity index; series mostly up to 57.5 µM
Procedure, shortened: as §3

JEG-3 = test: as above; conditions: Gynecologic cancer cell panel viability, ATPlite luminescence, 48 h; series mostly up to 57.5 µM
Procedure, shortened: as §3

OV90 = test: as above; conditions: Gynecologic cancer cell panel viability, ATPlite luminescence, 48 h; series mostly up to 57.5 µM
Procedure, shortened: as §3

PA-1 = test: as above; conditions: Gynecologic cancer cell panel viability, ATPlite luminescence, 48 h; series mostly up to 57.5 µM
Procedure, shortened: as §3

SKOV3 = test: as above; conditions: Gynecologic cancer cell panel viability, ATPlite luminescence, 48 h; series mostly up to 57.5 µM
Procedure, shortened: as §3

NIH3T3 [4] = test: qHTS assay to identify novel small-molecules to repurpose for Merkel cell carcinoma treatment (AID 1296009); conditions: MCC and control cell lines, CellTiter-Glo viability, 72 h; series mostly up to 44.8 µM; note: nearly all actives have a fitted effect of over 60% in size
Procedure, shortened: as §2

C/C=C(/C=C(C)/C=C/C=C/C=C(\C)C(=O)C12OC1C(O)(CCO)NC2=O)C(=O)OC (stereo unspecified)
inactive: max response (CRL-7250) -6.59% | outcome (HaCat [1]) | outcome (KB-3-1) | max response (NIH3T3 [2]) -1.05% | outcome (HACAT [3]) inactive [at 17.4 µM] | Potency (C33A) | Potency (CAOV3) | Potency (CASKI) | Potency (Es-2) | Potency (HeLa) | Potency (Hek293T) | Potency (JEG-3) | Potency (OV90) | Potency (PA-1) | Potency (SKOV3)

COC(=O)C[C@H]1C(C)(C)[C@H](OC(=O)c2ccccc2)C2CC3=C4CC(=O)O[C@@H](c5ccoc5)[C@]4(C)CCC3[C@@]1(C)C2=O (stereo partly specified)
inactive: max response (CRL-7250) -6.86% | outcome (HaCat [1]) | max response (KB-3-1) 0.65% | max response (NIH3T3 [2]) 0.65% | outcome (HACAT [3]) inactive [at 17.4 µM] | Potency (C33A) | Potency (CASKI) | Potency (Es-2) | Potency (HeLa) | Potency (Hek293T) | Potency (JEG-3) | Potency (OV90) | Potency (PA-1) | Potency (SKOV3)

COCC(c1ccc(C(F)(F)F)cc1)N1CCN(C2(C)CCN(C(=O)c3c(C)ncnc3C)CC2)CC1C (stereo unspecified)
inactive: max response (CRL-7250) 4.87% | max response (HaCat [1]) -10.9% | max response (KB-3-1) 8.07% | outcome (NIH3T3 [2]) | Potency (NIH3T3 [4]) | Potency (C33A) | Potency (CAOV3) | Potency (CASKI) | Potency (Es-2) | Potency (HeLa) | Potency (Hek293T) | Potency (JEG-3) | Potency (OV90) | Potency (PA-1)

O=C(Nc1ccc(N(Cc2ccsc2)C(=O)Cn2nnc3ccccc32)cc1)C1CC1
inactive: max response (CRL-7250) -5.74% | outcome (HaCat [1]) | max response (KB-3-1) 6.41% | max response (NIH3T3 [2]) 4.89% | outcome (HACAT [3]) | Potency (C33A) | Potency (CAOV3) | Potency (CASKI) | Potency (Es-2) | Potency (HeLa) | Potency (Hek293T) | Potency (JEG-3) | Potency (OV90) | Potency (SKOV3)

CC(C)[C@@H](c1ccc(C(F)(F)F)cc1CN(Cc1cc(C(F)(F)F)cc(C(F)(F)F)c1)c1nnn(C)n1)N1CCC(C(=O)O)CC1
inactive: max response (CRL-7250) -8.05% | outcome (HaCat [1]) | max response (KB-3-1) -11.9% | max response (NIH3T3 [2]) 4.8% | outcome (HACAT [3]) | Potency (C33A) | Potency (CASKI) | Potency (Es-2) | Potency (HeLa) | Potency (Hek293T) | Potency (JEG-3) | Potency (OV90) | Potency (PA-1) | Potency (SKOV3)

C=C1C(=O)OC2CC(C)C(CCC(C)O)=CCC12 (stereo unspecified)
inactive: max response (CRL-7250) -9.97% | outcome (HaCat [1]) | outcome (KB-3-1) | max response (NIH3T3 [2]) -1.15% | outcome (HACAT [3]) | Potency (C33A) | Potency (CAOV3) | Potency (CASKI) | Potency (Es-2) | Potency (HeLa) | Potency (Hek293T) | Potency (OV90) | Potency (PA-1)

CCCOc1ccc(S(=O)(=O)N2CCN(CCO)CC2)cc1-c1nc2c(CCC)cn(CC)c2c(=O)[nH]1
inactive: max response (CRL-7250) -15% | outcome (HaCat [1]) | max response (KB-3-1) 7.41% | max response (NIH3T3 [2]) 4.33% | outcome (HACAT [3]) | Potency (C33A) | Potency (CAOV3) | Potency (CASKI) | Potency (Es-2) | Potency (HeLa) | Potency (Hek293T) | Potency (JEG-3) | Potency (OV90) | Potency (SKOV3)

C=C1C(OC2OC(CO)C(O)C(O)C2O)CC2C(C)(C)C(O)CCC2(C)C1CC/C(C)=C\COC(=O)CC(=O)O (stereo unspecified)
inactive: max response (CRL-7250) -0.672% | outcome (HaCat [1]) | outcome (KB-3-1) | max response (NIH3T3 [2]) 3.9% | outcome (HACAT [3]) inactive [at 17.4 µM] | Potency (C33A) | Potency (CASKI) | Potency (Es-2) | Potency (HeLa) | Potency (Hek293T) | Potency (JEG-3) | Potency (OV90) | Potency (PA-1) | Potency (SKOV3)

O=S(=O)(Cc1ccccc1)Nc1ccc(-c2ccc3c(cnn3-c3ccc(F)cc3)c2)c(C(F)(F)F)c1
inactive: max response (CRL-7250) -4.69% | outcome (HaCat [1]) | max response (KB-3-1) -15.9% | max response (NIH3T3 [2]) -4.39% | outcome (HACAT [3]) | Potency (C33A) | Potency (CASKI) | Potency (Es-2) | Potency (HeLa) | Potency (Hek293T) | Potency (JEG-3) | Potency (OV90) | Potency (PA-1)

CN(C)c1ccc(NC(=O)NS(=O)(=O)c2ccc(Cl)cc2)cc1
inactive: max response (CRL-7250) -11.7% | outcome (HaCat [1]) | outcome (KB-3-1) | max response (NIH3T3 [2]) -5.53% | outcome (HACAT [3]) | Potency (C33A) | Potency (CASKI) | Potency (Es-2) | Potency (HeLa) | Potency (Hek293T) | Potency (JEG-3) | Potency (OV90) | Potency (PA-1) | Potency (SKOV3)

O=C(NCc1ccc(OC(F)(F)F)cc1)C1c2c(F)cccc2C(=O)N1CCc1ccccn1 (stereo unspecified)
inactive: max response (CRL-7250) -3.88% | outcome (HaCat [1]) | max response (KB-3-1) 4.96% | max response (NIH3T3 [2]) -2.89% | outcome (HACAT [3]) | Potency (C33A) | Potency (CASKI) | Potency (Es-2) | Potency (HeLa) | Potency (Hek293T) | Potency (JEG-3) | Potency (OV90) | Potency (PA-1) | Potency (SKOV3)

C=C1CCC[C@]2(C)CC/C(=C(/CO)C(=O)OC)C[C@@H]12
inactive: max response (CRL-7250) -7.08% | outcome (HaCat [1]) | max response (KB-3-1) -2.83% | max response (NIH3T3 [2]) 2.53% | outcome (HACAT [3]) | Potency (C33A) | Potency (CASKI) | Potency (Es-2) | Potency (HeLa) | Potency (Hek293T) | Potency (JEG-3) | Potency (OV90) | Potency (PA-1) | Potency (SKOV3)

CCC/C=C/C(=O)O[C@H]1CC(C)(C)CC2[C@@]13[C@H](O)C[C@]1(C)[C@@]2(CCC2[C@@]4(C)CC[C@H](O[C@@H]5O[C@H](C(=O)O)[C@@H](O)[C@H](O[C@@H]6O[C@H](CO)[C@H](O)[C@H](O)[C@H]6O[C@@H]6O[C@@H](C)[C@H](O)[C@@H](O)[C@H]6O[C@@H]6OC[C@](O)(CO)[C@H]6O)[C@H]5O[C@@H]5O[C@H](CO)[C@H](O)[C@H](O)[C@H]5O)C(C)(C)C4CC[C@]21C)O[C@H]3O (stereo partly specified)
inactive: outcome (CRL-7250) | outcome (HaCat [1]) | outcome (KB-3-1) | max response (NIH3T3 [2]) 3.59% | outcome (HACAT [3]) inactive [at 9.27 µM] | activity change, negative = cytotoxicity (C33A) 1.29% [at 6.55 µM] | activity change, negative = cytotoxicity (CAOV3) -15.9% [at 6.55 µM] | activity change, negative = cytotoxicity (CASKI) -0.213% [at 6.55 µM] | activity change, negative = cytotoxicity (Es-2) 3.48% [at 6.55 µM] | activity change, negative = cytotoxicity (HeLa) 4.5% [at 6.55 µM] | activity change, negative = cytotoxicity (Hek293T) -25.4% [at 6.55 µM] | activity change, negative = cytotoxicity (JEG-3) 15.7% [at 6.55 µM] | activity change, negative = cytotoxicity (PA-1) -0.263% [at 6.55 µM] | activity change, negative = cytotoxicity (SKOV3) -3.55% [at 6.55 µM]
